Data reported in PMC4552634, “A New Set of Chemical Starting Points with Plasmodium falciparum Transmission-Blocking Potential for Antimalarial Drug Discovery” (PLoS ONE, 2015).
About 3,200 (25%) of roughly 13,000 compounds showed an effect of 50% or more. Some of the results follow.

system: P. falciparum stage V gametocytes; design: BacTiter-Glo ATP luminescence viability of purified stage V gametocytes in 384-well plates, per cent inhibition versus DMSO; conditions: 48 h, 5 µM; inhibitor

SMILES | % Inhibition
COc1cccc(C(=O)NCc2cccs2)c1Oc1ccccc1 [TCMDC-141236] | 3.513%
CNC(=O)c1cnc(Nc2ccc(N3CCN(C)CC3)cc2)nc1Nc1cccc(OC)c1 [TCMDC-141383] | 85.81%
CCc1cccc2sc(N3CCN(C(=O)c4ccc([N+](=O)[O-])o4)CC3)nc12 [TCMDC-124317] | 88.03%
Cc1cc(N2Cc3ccccc3C2)nc(Nc2ccc(S(=O)(=O)N3CCOCC3)cc2)n1 [TCMDC-134229] | -25.67%
COc1ccc(CNC(=O)C2Cc3ccccc3CN2Cc2ccc3ccccc3c2)cc1 (stereo not shown) [TCMDC-141565] | -15.29%
COc1ccc(NC(=O)[C@H](CC(C)C)Nc2cc(C)nc(Nc3ccccc3)n2)cc1 [TCMDC-134738] | -4.957%
Cc1noc(C)c1-c1cccc(CNCc2ccc(-c3cccc(-c4nc5cccc(C)c5[nH]4)c3)cc2)c1.O=C(O)C(F)(F)F [TCMDC-133052] | -22.75%
CC[C@H](N=C(Nc1ccc(C#N)cc1O)Nc1cccc(Cl)c1Cl)c1ccccc1 [TCMDC-140225] | 74.86%
O=C(/C=C/c1ccc(F)c(Br)c1)NCCCCCN1CCC(c2c[nH]c3ccccc23)CC1 [TCMDC-139235] | -23.07%
CCOc1cccc(C(=O)Nc2ccc(-c3nc4ccccc4[nH]3)cc2)c1 [TCMDC-123752] | 24.98%
COc1ccc(CCON2C(N)=NC(N)=NC2(C)C)cc1OC [TCMDC-131738] | -1.929%
O=C(Nc1cccc(-c2cccc(F)c2)c1)C1CCN(Cc2ccc(O)cc2)CC1 [TCMDC-124688] | 48.55%
COc1cccc(CN2CCCN(Cc3cccc(NC(=O)c4ccc(Cl)c(Cl)c4)c3)CC2)c1 [TCMDC-141830] | 58.26%
C=CCc1cc(Br)ccc1OCCCOc1c(C)nc(N)nc1N [TCMDC-131366] | -2.875%
COc1cc(NC(=O)N2CCc3ccc(OCCC4CCCN4C)cc32)cc(C(F)(F)F)c1 (stereo not shown) [TCMDC-140248] | -14.34%
CN(C)C(=O)c1ccc(CN(Cc2cccc(OC(C)(C)C)c2)Cc2ccc3c(c2)OCCO3)cc1 [TCMDC-136614] | 66.69%
Cc1cnc(Nc2ccccc2)nc1NCCC(=O)Nc1ccccc1 [TCMDC-134914] | 19.34%
O=C(N[C@@H](Cc1ccccc1)[C@H](O)CNC1CCOCC1)c1cc(C2CCCC2)cc(N2CCCCS2(=O)=O)c1 [TCMDC-134938] | 31.68%
CCCCCCN1CCC(NCc2cccc(C#N)c2)CC1 [TCMDC-141670] | -17.05%
COc1cc(F)c2ncc(Cl)c([C@H](O)CN3CCC(NCc4cc5c(cn4)OCCO5)CC3)c2c1 [TCMDC-135474] | 10.97%
COc1ccc(C(=O)CC(=O)c2ccc(OC)cc2OC)c(OC)c1 [TCMDC-123465] | 12.1%
c1cc(CNC2Cc3ccc(-c4cccs4)cc3C2)cc(-n2ccnc2)c1 (stereo not drawn) [TCMDC-134830] | -2.028%
COc1ccc(C2CC(c3ccccc3O)=NN2C(=O)c2ccco2)cc1OC (stereo not shown) [TCMDC-125347] | -56.68%
CCN1CCCC(CNC(=O)/C(=C/C=C/c2cc3cc(Cl)c(Cl)cc3[nH]2)OC)C1 (stereo not shown) [TCMDC-139380] | -27.83%

SMILES | % Inhibition
O=C(NCCc1ccc(Cl)c(Cl)c1)c1ccc(CNC(=O)c2ccc(O)c(-c3ccc(Cl)c(Cl)c3)c2)cc1 [TCMDC-140872] | 8.428%
Cc1cccc2[nH]c(-c3ccc(-c4cccc(NCc5cn6cccnc6n5)c4)cc3)nc12 [TCMDC-136896] | -19.99%
COc1ccc2ncc(Cl)c(CCN3CC[C@@H](CNCc4cc5c(cn4)OCS5)C3)c2n1 [TCMDC-135904] | -4.396%
CCOCCCn1c(=N)c(C(=O)NCc2ccc(OC)cc2)cc2c(=O)n3cccc(C)c3nc21 [TCMDC-125406] | 75.07%
NC(Cc1ccc(Cl)cc1)=NCCN1CCCCCC1 [TCMDC-137727] | 39.5%
CC(CCc1ccccc1)NCC(O)c1cccc(C(F)(F)F)c1 (stereo not drawn) [TCMDC-131247] | 18.39%
Cc1ccc2c(OCCN3CCC(Cc4cc5c(cc4F)OCC(=O)N5)CC3)cc(F)cc2n1 [TCMDC-141447] | -8.259%
O=C(Nc1nc(-c2cc(F)ccc2F)cs1)c1cncc(Br)c1 [TCMDC-123613] | -58.06%
Cc1cc(N[C@@H](Cc2ccccc2)C(=O)NCc2cccs2)nc(NCCc2ccc(F)cc2)n1 [TCMDC-134787] | 66.5%
CN1CCN(c2ccnc3ccc(NC(=O)Nc4ccc(-c5ccncc5)c(C#N)c4)cc23)CC1 [TCMDC-139268] | 80.15%
COc1cccc(-c2cc(C(=O)Nc3cc(Oc4ccc(O)cc4)cc([N+](=O)[O-])c3)on2)c1 [TCMDC-125290] | -10.41%
CNC(=O)c1cnc(Nc2ccc(N3CCN(C)CC3)c(C)c2)nc1NC [TCMDC-134162] | 36.76%
Cc1nc(C(=O)N2CCCC[C@H]2CNC(=O)c2ccc(-c3ccc(N4CCCC4=O)cc3C)cc2)c(-c2ccc(F)cc2)s1 [TCMDC-141437] | 4.719%
CCOc1c(OC)ccc2c1CCN(CCN1CCC(NC(=O)c3ccc(-c4cccc(C(F)(F)F)c4C(F)(F)F)cc3)CC1)C2 [TCMDC-135432] | -45.25%
Cc1ccc(NCC(=O)Nc2ccc(F)c(Cl)c2)cc1S(=O)(=O)N1CCOCC1 [TCMDC-123553] | -4.453%
CCOc1cc(C(=O)NCCCN2CCN(c3cccc(Cl)c3)CC2)ccc1-c1nc2cc(Cl)c(F)cc2[nH]1 [TCMDC-140097] | -13.16%
O=C(Nc1ccc(CN2CCOCC2)cc1)c1ccc(-c2cc(Cl)ccc2Cl)o1 [TCMDC-125390] | -41.52%
COC[C@H]1CCCN1Cc1ccc(-c2ccc(-c3nc4ccccc4[nH]3)s2)cc1 [TCMDC-136785] | -1.728%
O=C(Nc1ccccc1)N(Cc1ccc(-c2ccc(CNC3CCCC3)cc2)cc1)C1CCN(Cc2ccccc2)CC1 [TCMDC-140602] | 100.4%
Cc1ccccc1C1CCN(C2CCC(NC(=O)c3ccc(-c4cccc(C(F)(F)F)c4)o3)CC2)CC1 (stereo not shown) [TCMDC-134108] | 57.44%
CCN(CCCN1CCCCC1)c1cc(C)nc(Nc2ccc(Cl)cc2C)n1 [TCMDC-132447] | 51.94%
CCCCN1CCN(CCCCNc2c3ccccc3nc3ccccc23)CC1 [TCMDC-137569] | 97.88%
NS(=O)(=O)c1cccc(-c2ccc3c(=O)[nH]cnc3c2)c1 [TCMDC-136756] | 63.64%
COc1cc(Cc2cnc(N)nc2N)c2c(c1OC)OC(C)C=C2 (stereo not shown) [TCMDC-137896] | 4.903%

SMILES | % Inhibition
COc1ccc(CCCc2nc(N)nc(N)c2-c2ccc(Cl)cc2)cc1 [TCMDC-137358] | -7.157%
CCCCCCN(CCCCCC)CCCCNc1c2ccc(Cl)cc2nc2ccc(OC)cc12 [TCMDC-137520] | 100.6%
O=C(c1ccc(-c2ccc(-c3nc4cc(C(F)(F)F)ccc4[nH]3)s2)cc1)N1CCCCC1CN1CCC(O)C1 (stereo not shown) [TCMDC-132342] | -28.43%
O=C(Nc1ccc(Cl)cn1)c1sc2ccccc2c1O [TCMDC-124520] | -11.35%
Cc1nnsc1C(=O)Nc1cccc(-c2csc(-c3nc4ccccc4[nH]3)c2)c1 [TCMDC-132394] | 19.6%
CCCC(C)Nc1nc(C)cc(N[C@@H](Cc2ccccc2)C(=O)Nc2ccccc2)n1 (stereo partly shown) [TCMDC-134767] | -30.62%
CC1CCCN(c2ccc(NC(=O)c3cccs3)cc2[N+](=O)[O-])C1 (stereo not shown) [TCMDC-124625] | 1.853%
CCCCc1cc(Cc2cnc(N)nc2N)cc(OC)c1OC [TCMDC-137876] | -18.26%
Nc1nc(N)c2c(ccc3c2ccn3CCCF)n1 [TCMDC-138623] | 32.47%
Cc1ccccc1CNc1ccc2nc(N)nc(N)c2c1 [TCMDC-135439] | 74.86%
COc1ccccc1N1CCN(CCCCN(C(=O)Nc2cccc(Cl)c2)C(=O)Nc2cccc(Cl)c2)CC1 [TCMDC-131986] | -74.5%
Cc1cccc(CNc2nc(C)cc(N[C@@H](Cc3ccccc3)C(=O)NC3CCCC3)n2)c1 [TCMDC-134886] | 14.7%
Cc1ccc(C(=O)Nc2ccnc(N(C)C3CCN(Cc4cccc(O)c4)CC3)c2)cn1 [TCMDC-134967] | -0.6383%
Cc1cccc2[nH]c(-c3cccc(-c4cccc(NC(=O)CNC(=O)c5ccc(O)cc5)c4)c3)nc12 [TCMDC-136818] | -5.376%
CC(Oc1c(C2CCN(CCCCNC(=O)c3ccc(-c4ccc(C#N)cc4)cc3)CC2)ccc2c1CCCC2)C(N)=O (stereo not shown) [TCMDC-134551] | 41.12%
CNC(=O)c1[nH]c(-c2ccccc2)nc1NC(C)=O [TCMDC-131315] | -0.1444%
Cc1cc(NC(=O)c2cccs2)ccc1OC1CCN(Cc2ccc(F)cc2)C1 (stereo not drawn) [TCMDC-133754] | 20.26%
CN1CCCC1CCCOC(=O)c1ccc(N)cc1 (stereo not shown) [TCMDC-131643] | -5.047%
CC(=O)NCC(=O)NC1=NC(C)(C)N(OCc2ccc3ccccc3c2)C(N)=N1 [TCMDC-131579] | 9.815%
NC(N)=Nc1nc(-c2cccc(NC(=O)CCCCCCCON3C(N)=NC(N)=NC34CCCCC4)c2)cs1 [TCMDC-140420] | -29.14%
COc1cc(Cc2cnc(N)nc2N)ccc1OCC(=O)Nc1ccc(C)cc1 [TCMDC-138679] | 5.317%
CC[C@H]1CN2CC[C@@H]1C[C@H]2[C@H](O)c1cc(N2CCC(O)(c3ccccc3)CC2)nc2ccc(OC)cc12 [TCMDC-141438] | 44.1%
